# Data taken from PubChem BioAssay AID623926 (Vanderbilt Specialized Chemistry Center, 2012).
# Activity calls are given as the source filed them.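 The calls were made as follows: active = compound whose M3 calcium response shifts with concentration, judged dose-dependent by the depositor; inactive = the rest, no dose-dependent response.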
# Target: Muscarinic acetylcholine receptor M3 (Homo sapiens) (UniProt P20309)
# Experiment: potentiation of ACh response at hM3 – CHO cells, calcium flux, selectivity assay for M4 PAM optimization, SAR follow-up (AID 623926)
# Conditions: outcome: ACh EC20
row,SMILES,outcome
1,COc1ccc(C)c2sc(NC(=O)c3ccncc3)nc12,inactive
2,Cc1nc2sc(C(=O)NCCc3ccncc3)c(N)c2c(C)c1Cl,inactive
3,Cc1nc2sc(C(=O)NCc3nccs3)c(N)c2c(C)c1Cl,inactive
4,Cc1nc2sc(C(=O)NCc3ccc4c(c3)OCO4)c(N)c2c(C)c1Cl,inactive
5,Cc1nc2sc(C(=O)NC3CC3)c(N)c2c(C)c1Cl,inactive
6,Cc1nc2sc(C(=O)NCc3cccnc3)c(N)c2c(C)c1Cl,inactive
7,Cc1nc2sc(C(=O)NCc3cccc(F)c3F)c(N)c2c(C)c1Cl,inactive
8,Cc1nc2sc(C(=O)NCc3ccncc3)c(N)c2c(C)c1Cl,inactive
9,Cc1nc2sc(C(=O)NCc3ccncn3)c(N)c2c(C)c1Cl,inactive
10,Cc1nc2sc(C(=O)NCc3ccccc3)c(N)c2c(C)c1Cl,inactive
